Source: PubChem
Only a selection was taken, and hits are over-represented in it overall.
14-3-3g Raf – modulators of human 14-3-3 gamma - Raf peptide interaction | inhibition, % at 40 µM | P61981 | hit rate 0.19% among 160,000 | FP, 14-3-3gamma / TMR-pS259-Raf peptide binding; in the data active means inhibition above about 30%;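 further: 0% = protein plus tracer without compound and 100% = blank with tracer alone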
An asterisk follows results filed as active.

SMILES | 14-3-3g Raf
CCC1(C(=O)c2ccc(C)cc2)C2c3cc(Br)ccc3OC(=O)C21C(=O)OC (stereo not given) | 31*
CCC1(C(=O)c2ccccc2)C2c3cc(Br)ccc3OC(=O)C21C(=O)OC (stereo not given) | 5
Cc1ccc(-n2c(O)c(C=NCCN3CCOCC3)c(=O)[nH]c2=O)cc1 | 1
Cc1ccc(-n2c(C=Cc3cn(C)c4ccccc34)nc3ccccc3c2=O)cc1 | -9
O=c1c2ccccc2nc(C=Cc2ccco2)n1-c1cccc(O)c1 | -119
CN(N=O)c1ccc(O)c(O)c1 | 40*
CCC1(C)N2CC3(C)CN1CC(C)(C2)C3=O (stereo not given) | -2
Cc1cccc(NC(=O)c2c(O)c3c(n(Cc4ccco4)c2=O)CCCC3)n1 | -6
Cc1ccc(NC(=O)CN2C(=O)CN=C(c3ccccc3Cl)c3cc(Cl)ccc32)cc1 | 0
O=c1[nH]c(=O)n(CCc2ccccc2)c(O)c1C=NCCN1CCNCC1 | 1
O=C(Nc1ncccc1O)c1c(O)c2c(n(Cc3ccco3)c1=O)CCCC2 | -10
CCN(C(C)=O)c1ccc(C(O)(C(=O)OC)C(F)(F)F)cc1 (stereo not given) | 1
Cc1cccc(CN2CCN(Cc3ccccc3[N+](=O)[O-])CC2)c1 | -11
CCOc1ccc(-n2c(O)c(C=NCCN3CCNCC3)c(=O)[nH]c2=O)cc1 | 34*
C(#CCN1CCOCC1)COCC=Cc1ccccc1 | -2
Cc1ccc(-n2c(C=Cc3cc(Br)cs3)nc3ccccc3c2=O)cc1C | 6
CC1N=C(c2ccccc2)c2cc(Cl)ccc2N(CC(=O)NCCc2ccccc2)C1=O (stereo not given) | -14
CCOC(=O)C1C2NC(=S)N(c3ccccc3)C1(C)Oc1ccc(Br)cc12 (stereo not given) | -10
C#CCN(C)[C@@H](C)Cc1ccccc1 | -1
C#CCN(C)C(C)Cc1ccccc1 (stereo not given) | 35*
